# Screening data from PubChem.
# WRN helicase inh: inhibitors of human WRN helicase. WRN helicase unwinding, fluorescent forked duplex, kinetic. Potency, µM (titrated, usually from 114 µM), without a hit: at the top dose activity change, negative = inhibition, usual class: inhibitors. hit rate 0.46% among 360,000; also: % is scaled to controls: 0 for no effect and ±100 for the full control effect; nearly all actives have a fitted effect of over 55% in size
#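 WRN at 20 nM final preincubated with compound 15 min at room temperature; reaction started with 100 nM fluorophore/quencher forked duplex oligonucleotide and 2 mM ATP final. Unwinding followed kinetically by red fluorescence (ex 525, em 598 nm).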
# Pol kappa inh: blocks human DNA polymerase kappa activity | Q9UBT6 | purified Pol kappa, fluorescent DNA synthesis assay, 10 min | Potency, µM (titrated, usually from 107 µM), without a hit: top-dose activity, negative = inhibition, actives largely listed as inhibitors | hit rate 0.53% among 400,000 | AID 588579; also: % is scaled to controls: 0 for no effect and ±100 for the full control effect
#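 Readout: fluorescence, taken kinetically at 0 and 10 min. Conditions: 10 nM Pol kappa, 15 min RT compound preincubation, 50 nM substrate final. Controls: enzyme-free buffer wells.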
# Pol iota inh: inhibitors of human DNA polymerase iota | Q9UNA4 | Pol iota fluorescent replication assay, 10 min | Potency, µM (top dose mostly 115 µM), inactives show top-dose activity, negative = inhibition, usual class: inhibitors | hit rate 1% among 390,000 | AID 588590
#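 Pol iota at 10 nM preincubated 15 min with compounds at room temperature; reaction started with fluorescent substrate, 50 nM final. Fluorescence read kinetically at 0 and 10 min; buffer-only wells as negative control.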
# FEN1 inhibitor: inhibitors of human flap endonuclease 1 | Recombinant FEN1 flap cleavage, fluorescence, 15 min | Potency, µM (doses to about 114 µM), inactives show at the highest dose activity change, negative = inhibition, most hits filed as inhibitors | P39748 | hit rate 0.35% among 390,000 | AID 588795; also: % is scaled to controls: 0 for no effect and ±100 for the full control effect; nearly all actives have a fitted effect of over 65% in size
#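 FEN1 at 10 nM, compound pretreatment for 15 min (room temperature), 50 nM final substrate to initiate; endpoint reads at 0 and 15 min; DMSO-only plates used as vehicle background.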
# Pol beta inh: inhibitors of human DNA polymerase beta; AID 485314; Pol beta primer extension/strand displacement, fluorescence kinetic; Potency, µM (series often up to 114 µM), inactives show top-dose activity change, negative = inhibition, usual class: inhibitors; hit rate 1.3% among 340,000; also: % is scaled to controls: 0 for no effect and ±100 for the full control effect
#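 10 nM enzyme + cpd, 15 min RT; start with substrate 50 nM final; read 0 min and after 10 min RT. Corrected, normalized data; 4-parameter Hill curve fit.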
# POLH inh: DNA polymerase eta (human) inhibition; Q9Y253; recombinant Pol eta, fluorescent DNA replication assay; Potency, µM (doses to about 114 µM), without a hit: at the top dose activity change, negative = inhibition, most hits filed as inhibitors; hit rate 1.2% among 390,000; also: % is scaled to controls: 0 for no effect and ±100 for the full control effect
#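 Pol eta at 10 nM preincubated with compounds 15 min at room temperature; reaction started with fluorescent substrate (50 nM final) and read kinetically at 0 and 10 min.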
# PGK validate: validation of Trypanosoma brucei phosphoglycerate kinase inhibitors | shares compounds with Pol kappa inh | TbPGK coupled GAPDH assay, Kinase-Glo luminescence | Potency, µM (doses to about 57.5 µM), for the others: at the top dose activity change, negative = inhibition, usual class: inhibitors | hit rate 79% among 500; also: % is scaled to controls: 0 for no effect and ±100 for the full control effect; nearly all actives have a fitted effect of over 65% in size
# Target sequence (P07378 whole entry, looked up): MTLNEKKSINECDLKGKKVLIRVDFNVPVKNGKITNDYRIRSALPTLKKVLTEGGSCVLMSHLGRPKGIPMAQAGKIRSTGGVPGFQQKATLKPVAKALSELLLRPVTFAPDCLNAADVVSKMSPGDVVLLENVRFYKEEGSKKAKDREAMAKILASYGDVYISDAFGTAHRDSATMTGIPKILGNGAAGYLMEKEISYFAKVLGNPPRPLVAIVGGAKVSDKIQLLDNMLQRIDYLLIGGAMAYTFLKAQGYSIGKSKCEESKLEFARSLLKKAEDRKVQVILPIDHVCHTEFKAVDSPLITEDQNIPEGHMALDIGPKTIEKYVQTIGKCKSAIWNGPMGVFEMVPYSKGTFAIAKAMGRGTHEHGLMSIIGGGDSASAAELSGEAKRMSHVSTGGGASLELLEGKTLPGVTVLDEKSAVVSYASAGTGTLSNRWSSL
# Pol iota confirm: Human Pol iota inhibitor confirmatory assay; shares compounds with Pol kappa inh; Pol iota primer extension, TAMRA/BHQ fluorescence; Potency, µM, most hits filed as inhibitors; hit rate 77% among 1,500
# Numbers without * were called inactive; ? = inconclusive; nt = no result shown; [ ] = dose if it differs, or a comment. Compounds with a hit are over-represented: about 2.4% of the library has one in this group of screens. Calls follow the shape of the dose curve; as a rule, active = well fitted curve in the direction sought with a large enough effect; inconclusive = small, poorly fitted or top-dose-only effect, or another doubt; inactive = no such curve, though single readings can be large; an effect the other way counts as inactive or inconclusive. Potency is read from the fitted curve at half-maximal effect.
SMILES,WRN helicase inh,Pol kappa inh,Pol iota inh,FEN1 inhibitor,Pol beta inh,POLH inh,PGK validate,others
COc1ccc2[nH]c3c(C)c4ccncc4c(C)c3c2c1,?,50.1µM*,3.55µM*,2.82µM*,1.26µM*,?,nt,Pol iota confirm=7.52*
Cc1cc(Br)cn2c(CC(C)(C)C)c(-c3cccc(Cl)c3)nc12,-10.2%,nt,nt,nt,nt,nt,nt,
COc1ccccc1CCNC(=O)c1cc(-c2ccncc2)nc2ccc(Br)cc12,-1.9%[11.6 µM],-26.4%,42.2%,-20.1%,-13.9%,44.7µM*,nt,Pol iota confirm=?
Cc1cc(=O)[nH]c(N/N=C/c2ccc(OC(=O)c3ccco3)cc2)n1,?,9.0%,13.7%,-33.6%,-9.0%,50.1µM*,nt,Pol iota confirm=?
O=C(O)c1ccccc1C(=O)Nc1cccc([N+](=O)[O-])c1,-1.4%,-7.9%,-15.4%,-15.9%,2.3%,-6.5%,nt,
COc1cc2nc(SCC(=O)Nc3c(C)cc(C)cc3C)n3nc(CCn4c(C)nc5ccccc54)nc3c2cc1OC,nt,-2.2%,13.5%,0.1%,-12.5%,nt,nt,
CCOc1ccc(-c2nc(SCC(=O)Nc3cc(F)ccc3F)n3[nH]c(=O)cc3n2)cc1,nt,14.6%,-0.2%,-20.5%,4.47µM*,-5.8%,5.8µM*,
C[C@H]1[C@H](C)CC[C@]2(C(=O)O)CC[C@]3(C)C(=CCC4[C@@]5(C)CC[C@H](O)C(C)(C)[C@@H]5CC[C@]43C)[C@H]12 (some centres not stated),nt,-9.0%[19.4 µM],nt,nt,nt,nt,nt,
Cc1cc(C)c(NC(=O)Cn2nnc(S(=O)(=O)c3ccc(C)c(C)c3)c2N)c(C)c1,nt,?,79.4µM*,?,10µM*,-28.7%,nt,Pol iota confirm=?
Cc1ccc(-c2nc(-c3ccccn3)no2)cc1,-1.1%,-5.8%,6.7%,-7.9%,10.2%,-7.2%,14.6µM*,
S=c1[nH]nc(-c2ccncc2)n1Cc1ccco1,4.7%,3.0%,-1.2%,-16.2%,7.1%,-11.6%,nt,
CSc1ccc(CNC(=O)Cn2nc(N3CCN(c4ccccc4)CC3)ccc2=O)cc1,nt,3.2%,-3.4%,-2.1%,18.3%,3.3%,nt,
CCc1ccc(/C=C2/SC(N3CCOCC3)=NC2=O)cc1,-7.5%,4.4%,39.6%,4.4%,22.4%,-21.2%,nt,
O=C(O)c1cc(O)c2c(c1)[C@H]([C@H]1c3cc(C(=O)O)cc(O)c3C(=O)c3c(O[C@@H]4O[C@H](CO)[C@@H](O)[C@H](O)[C@H]4O)cccc31)c1cccc(OC3O[C@H](CO)[C@@H](O)[C@H](O)[C@H]3O)c1C2=O (some centres not stated),3.98µM*,0.708µM*,-82.6%,1.26µM*,nt,-99.1%,2.91µM*,
CNC(=O)C[C@@H](N)C(=O)N[C@@H](C(=O)N[C@@H]1C(=O)N2[C@@H]1SC(C)(C)[C@@H]2C(=O)O)c1ccc(O)cc1,nt,-3.4%[19.4 µM],nt,nt,nt,nt,nt,
COCOc1cccc(CN2CCC(C)(Oc3cccc(OC)c3)C2)c1 (configuration not stated),3.5%[57.1 µM],nt,nt,nt,nt,nt,nt,
Cc1cccc(C)c1NC(=O)CN(C)C(=O)c1cccc(-n2cccc2)c1,70.8µM*,?,8.91µM*,-20.8%,nt,10µM*,nt,Pol iota confirm=?
CN(C)c1ccc(N=Nc2nc3ccccc3n2C)cc1,-15.5%,-2.2%,28.5%,-25.8%,-26.5%,-14.6%,4.61µM*,
COc1ccc2nc(NC(=O)c3ccoc3C)sc2c1,7.5%,-10.0%,-9.7%[58.9 µM],-10.4%,-0.7%,5.3%,10.3µM*,
COc1ccc(S(=O)(=O)Nc2nc3ccccc3nc2Nc2ccc3c(c2)OCO3)cc1,nt,nt,nt,nt,2.0%,nt,nt,
Cc1ccnc(N2C(=O)c3ccccc3C2O)c1 (configuration not stated),-3.1%,-0.9%,-20.2%,1.3%,42.9%,0.4%,10.3µM*,
Cc1sc2nc(CN3CCCC3)nc(NCc3ccncc3)c2c1C,-6.6%,2.5%,8.5%,4.8%,-1.8%,-14.4%,nt,
COc1cc(/C=N/Nc2nncn2/N=C/c2ccc(O)c(OC)c2)ccc1O,-10.0%,-8.4%,20µM*,?,2.2%,-32.9%,?,
C#CCOCCOCCOCCNc1nc(N2CCN(C(=O)[C@H]([C@@H](C)CC)n3cc([C@@H](N)CC(C)C)nn3)CC2)nc(N2CCN(C(=O)[C@H](CCCCN)n3cc([C@@H](N)C(C)CC)nn3)CC2)n1 (some centres not stated),4.2%,0.0%,?,-2.5%,1.9%,-11.1%,nt,
O=C(Nc1ccc(-c2nc3ccccc3o2)cc1)c1cc(-n2cnnc2)ccc1Cl,-4.4%,-2.8%,-172.7%,-17.9%,-3.0%,-6.7%,nt,
SMILES,WRN helicase inh,Pol kappa inh,Pol iota inh,FEN1 inhibitor,Pol beta inh,POLH inh,PGK validate,others
COc1ccc(C(C[N+](=O)[O-])c2c(C)[nH]n(-c3ccccc3)c2=O)cc1 (configuration not stated),?,-10.4%,1.58µM*,?,-2.0%,-12.7%,nt,Pol iota confirm=67*
CC1(C)C2CCC1(C)C(NC(=O)COC(=O)c1ccc(S(C)(=O)=O)c([N+](=O)[O-])c1)C2 (configuration not stated),nt,-9.3%,?,-20.5%,nt,nt,nt,
O=C(O)CCC(=O)N1N=C(c2ccco2)CC1c1cccs1 (configuration not stated),-16.1%,4.4%,-5.3%,9.3%,?,-9.3%,nt,
CCn1c(SCC(=O)Nc2cccc(NC(C)=O)c2)nnc1-c1ccco1,-5.6%,-22.4%,166.9%,-5.1%,16.4%,-9.3%,nt,
O=CC(O)C1OC(=O)C(O)C1O (configuration not stated),-30.2%,50.1µM*,44.7µM*,-7.8%,nt,7.94µM*,3.26µM*,
Cc1cccc(-n2nnnc2S(C)(=O)=O)c1,nt,-8.2%[60.1 µM],?,9.9%,-1.4%,5.2%,nt,
O=C(CCn1cnc2ccccc2c1=O)NCc1ccccc1Cl,nt,-4.6%[60.1 µM],9.4%,6.8%,0.3%,-11.8%,nt,
CCC(=O)OC1(C)C(=O)C2=COC(c3ccc(OC)cc3)=CC2=C(Br)C1=O (configuration not stated),-24.1%[57.1 µM],?,?,-13.5%,?,44.7µM*,20.6µM*,
COc1c(N2CCN(C(=S)NCc3ccccc3)C(C)C2)c(F)cc2c(=O)c(C(=O)O)cn(C3CC3)c12 (configuration not stated),?,?,15.8µM*,?,28.2µM*,31.6µM*,nt,Pol iota confirm=53.2*
COc1cc(N(CCCn2cnc3c(SC)ncnc32)CCCn2cnc3c(SC)ncnc32)cc(OC)c1OC,-0.1%,nt,nt,nt,nt,-12.0%,nt,
COCC(=O)N1CCC2(CC1)CN(c1cccc(-c3ccccc3)c1)C2,nt,5.9%[60.1 µM],nt,nt,nt,nt,nt,
Cc1ccc(C(=O)O/N=C(\N)c2ccccn2)c(Cl)c1,-2.2%,-6.3%,6.5%,19.1%,17.4%,-0.4%,18.3µM*,
COC(=O)c1ccccc1NC(=O)CCS(=O)(=O)c1ccc(Br)s1,-1.8%,-5.7%,-11.3%,0.4%,-0.3%,-12.6%,nt,
COc1ccc(NC(=O)c2cc3c(=O)n(C)c4ccccc4c3s2)cc1OC,-5.1%[11.6 µM],-16.6%,27.7%,1.0%,?,?,nt,Pol iota confirm=29.9*
